# CRE-bla Fsk: alters forskolin-stimulated CRE reporter signaling in CHO cells. AID 662. Potency, µM (highest dose often 38.2 µM), for inactives: at the highest dose activity change, negative = inhibition, most hits filed as activators. CHO CRE-bla reporter (cAMP response element driving beta-lactamase), forskolin EC10, beta-lactamase ratio. 71,000 compounds, 2.5% hits; active = well fitted activation curve with a large enough effect in the signal ratio, with a control signal flat, not every such curve was filed as active; inconclusive = small, poorly fitted or top-dose-only effect, or effect the other way, or a change in a side signal; the % refers to the signal ratio; note: potency is the fitted concentration of half-maximal effect; % of control where 0% means no effect
#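 The 460nm/530nm emission ratio after CCF4 loading defined %Activity, from which AC50 values were obtained. CRE-bla CHO cells received compound dilution series together with an EC10 level of NKH 477 for 3 hours at 37 degrees Celsius.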
# A350 autofl: A350 region autofluorescence. Compound autofluorescence, 340/450 nm, Alexa 350 dye-equivalents; active compounds read high. max dye-equivalent concentration, M. 59,000 compounds, 11% hits; in the data active = max dye-equivalent concentration above about 10 nM; inconclusive = mostly about 1.1 nM to 9.6 nM
# 4-MU autofl: compounds fluorescent in 4-MU spectral region; max dye-equivalent concentration, M; 59,000 compounds, 11% hits; AID 589; compound autofluorescence, 340/450 nm, 4-MU equivalents; active compounds read high; in the data active = max dye-equivalent concentration above about 10 nM; inconclusive = mostly about 1.1 nM to 9.6 nM
#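 Compounds in 100 mM Tris, pH 8.0, incubated 15 min at room temperature, then fluorescence read at 340 nm excitation/450 nm emission. Signal converted to 4-MU dye-equivalent concentration using an on-plate six-point 4-MU standard curve.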
# HADH2 inhib: HADH2 (human) dehydrogenase inhibition; recombinant HADH2, NADH fluorescence, beta-hydroxybutyryl-CoA; Potency, µM (top dose mostly 57.1 µM), inactives show top-dose activity change, negative = inhibition, most hits filed as inhibitors; 73,000 compounds, 3.4% hits; Q99714; note: potency is the fitted concentration of half-maximal effect; % is set by controls: 0 for no effect and ±100 for the full control effect; nearly all actives have a fitted effect of over 60% in size
# Target sequence (Q99714 whole entry, looked up, one chain of several): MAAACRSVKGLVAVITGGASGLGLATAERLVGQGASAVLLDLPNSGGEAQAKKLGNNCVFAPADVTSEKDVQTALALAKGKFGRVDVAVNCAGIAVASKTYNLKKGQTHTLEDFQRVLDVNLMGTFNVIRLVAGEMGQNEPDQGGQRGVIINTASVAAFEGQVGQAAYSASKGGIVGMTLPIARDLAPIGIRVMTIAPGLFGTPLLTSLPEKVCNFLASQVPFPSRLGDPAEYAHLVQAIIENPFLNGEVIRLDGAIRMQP
#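 Buffer 100 mM Tris-HCl pH 9.0/0.01% Tween-20; HADH2 20 nM; NAD+ 1 mM; beta-hydroxybutyryl-CoA 90 uM (all final). 15 min cpd preincubation, RT.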
# HSD17B inh: inhibitors of human HSD17B10 dehydrogenase. recombinant HSD17B10, NADH fluorescence kinetic. Potency, µM (series often up to 57.1 µM), for inactives: at the top dose activity change, negative = inhibition, hits mostly inhibitors. 75,000 compounds, 7.6% hits;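 note: the protocol describes HADH2 (HSD17B10) and not the HSD17B4 of the title; potency is the fitted concentration of half-maximal effect; % is set by controls: 0 for no effect and ±100 for the full control effect; nearly all actives have a fitted effect of over 70% in size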
#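 His-tagged E. coli-expressed HADH2 at 20 nM in 100 mM Tris-HCl pH 9.0 with 0.01 % Tween-20, preincubated 15 min with compound at room temperature. Reaction with 1 mM NAD+ and 90 uM beta-hydroxybutyryl coenzyme A; NADH fluorescence (360/450 nm) read kinetically over 4 min, last minus first point.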
# AID923: qHTS Assay for Allosteric/Competitive Inhibitors of Caspase-1: Spectroscopic Profiling in AFC Spectral Region; compound fluorescence, AFC spectral region (405/520 nm); Potency, µM (titrated, usually from 57.5 µM), for the others: top-dose fluorescence increase, most hits filed as activators; 75,000 compounds, 1.1% hits; AID 923, 2007; note: potency is the fitted concentration of half-maximal effect; 0% is about no effect
#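 Compound autofluorescence profiled at 405 nm ex/520 nm em during kinetic caspase 1 run (50 nM enzyme, 5 uM Ac-WEHD-AFC, HEPES pH 7.5, 10 mM DTT). Titration up to 57 uM; baseline from regression intercept, normalized to AFC standard curve.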
# Active calls of the source: *; i = inactive; ? = inconclusive; . = no result given; ! = repeats disagree; [ ] = another dose, or the depositor's remark. Sampled rows, rich in hits. Any-hit rate of the full collection: about 14%. Unless noted, calls come from the whole dose curve; as a rule, active = well fitted curve in the direction sought with a large enough effect; inconclusive = small, poorly fitted or top-dose-only effect, or another doubt; inactive = no such curve, though single readings can be large; an effect the other way counts as inactive or inconclusive.
SMILES,CRE-bla Fsk,A350 autofl,4-MU autofl,HADH2 inhib,HSD17B inh,AID923
C[C@@H]1C(=O)N(C)C(=O)c2nc[nH]c21,7%,i,i,7%,3%,1%
COCC(=O)Nc1ccc(-c2cn3cccnc3n2)cc1,?,6.3e-06M*,6.3e-06M*,4µM*,25µM*,9%
COc1ccc(COC(=O)N/N=C2/C[C@@H](O)[C@@H](O)[C@@H]3[C@@H]4C(=O)N(Cc5ccccc5)C(=O)[C@H]4CC[C@@H]23)cc1,.,.,.,-9%[11.4 µM],3%[11.4 µM],-1%[11.5 µM]
CN(C)CCCNCCCN,-15%,.,.,6%,7%,-2%
CC(=O)[C@@H]1CC[C@@H]2[C@@H]3CCC4=CC(=O)CC[C@@]4(C)[C@H]3CC[C@]21C,12%[17.1 µM],2.7e-08M*!,2.3e-08M*!,-1%[25.6 µM],7%[25.6 µM],-3%[25.7 µM]
CC(C(=O)NCC1CCCO1)N(C(=O)c1snc(C(N)=O)c1N)c1ccccc1 (centres undefined),2%,2.4e-07M*,2.8e-07M*,-11%,?,5%
O=C(O)c1cnc2ccccc2n1,-4%,i,i,6.3µM*,-30%,-2%
CCOC(=O)c1c(CN2CCN(CCO)CC2)n(C)c2cc(Br)c(OC)cc12,.,i,i,.,.,.
Cc1nc2sc(C(c3cccs3)N3CCN(Cc4ccccc4)CC3)c(O)n2n1 (centres undefined),9%,.,.,12%,18%,6%
Cc1cc(SCC(=O)c2ccc(Br)cc2)cc(C)[o+]1,-3%[7.6 µM],i,i,-28%[11.4 µM],-9%[11.4 µM],-1%[11.5 µM]
Cc1noc(C)c1-c1nc(NC2CCNCC2)c2ccccc2n1,?,i,i,-9%,-5%,3%
N#Cc1cccc(NC(=O)N2CCC3(CC2)CCN(C(=O)c2ccco2)CC3)c1,-15%,i,i,8%,12%,0%
CC1CCCN(C(=O)c2cc3c(-c4ccc(Cl)cc4)nn(C)c3s2)C1 (centres undefined),3.2µM*,.,.,4%,-7%,2%
COC(=O)C/C=C\[C@@H](C)[C@@H](/C=N\OC[C@@H]1O[C@H](c2ccccc2)C=C[C@@H]1Oc1ccc(OC)cc1)OC,.,.,.,-5%[11.4 µM],-2%[11.4 µM],1%[11.5 µM]
CC1(C)CC(=O)C(C2(O)C(=O)N(Cc3ccccc3)c3ccccc32)CO1 (centres undefined),-5%,i,i,?,10µM*,7%
CSc1nc(NC(C)(C)C)nc(N2CCOCC2)n1,13µM*,i,i,-7%,3%,0%
N#Cc1nc(-c2ccccc2F)oc1NCc1cccc2c1OCO2,?,i,i,6%,13µM*,0%
CC1(C)N=C(/C=N/O)CN1O,-3%,7e-08M*,6.9e-08M*,0%,2%,-1%
COC(=O)N1[C@H](C)C=C[C@]1(Cc1ccccc1)C(=O)NCc1ccc(C)o1,?,.,.,3%,?,-1%
COC(=O)NC/C=C\c1nc(CCCO)co1,.,.,.,-5%[11.4 µM],1%[11.4 µM],-1%[11.5 µM]
O=C(c1cccs1)N1CCCc2ccccc21,-2%,3.1e-08M*,2.7e-08M*,-9%,-7%,6%
CCCC[C@@H]1C[C@H]1C(NC(=O)c1cccnc1)c1ccc(Cl)cc1 (some centres undefined),-8%,.,.,-4%,-4%,-2%
Brc1ccccc1-c1nnc(CSc2nncn2-c2ccccc2)o1,-4%,i,i,1%,-11%,-1%
O=c1cnc2ccccc2n1CC1CCCCC1,?,1.8e-07M*,1.2e-07M*,7%,25µM*,-1%
CC(=O)c1ccc(S(=O)(=O)N(Cc2cc3cc4c(cc3[nH]c2=O)OCCO4)CC2CCCO2)cc1 (centres undefined),3%,?,?,-2%,5%,0%
SMILES,CRE-bla Fsk,A350 autofl,4-MU autofl,HADH2 inhib,HSD17B inh,AID923
COC(=O)NC(c1cccc(F)c1)[C@@]1(C(=O)OC)CCCC1=O (some centres undefined),.,.,.,1%[11.4 µM],6%[11.4 µM],0%[11.5 µM]
CC(=O)OCC1OC(C#Cc2ccccc2)C=CC1O (centres undefined),.,.,.,4%[11.4 µM],3%[11.4 µM],3%[11.5 µM]
Cc1nn2c(=O)c(NC(=O)c3ccc(F)cc3)cnc2s1,4%,i,i,9%,5%,-2%
Cc1c(NC(=O)c2c(F)cccc2F)c(=O)n(-c2ccccc2)n1C,?,i,i,3%,7%,1%
CCCCC/C=C\C[C@H](O)/C=C\c1cccc(C[C@H](O)CCCCO)n1,?,?,?,2%,-3%,-4%
COc1ccccc1CCn1c(=O)c(-c2cc(F)cc(F)c2)nc2cncnc21,?,i,i,7%,25%,3%
Cn1c(=O)[nH]c(=O)c2c1nc(Br)n2CCOc1ccccc1,3.2µM*,?,i,7%,-1%,0%
N=C(N)S/C=C\C(=O)O,?,.,.,5µM*,-6%,5%
O=c1[nH]c2cc3c(cc2cc1CN(CC1CCCO1)S(=O)(=O)c1ccc(Cl)cc1)OCCO3 (centres undefined),-1%,1e-07M*,1.1e-07M*,1%,13µM*,10%
COC(=O)c1ccc2c(c1)NC(=O)C1CCCN21 (centres undefined),23%,.,.,-11%,32µM*,4%
C=CCn1c(COc2cccc3ccc(C)nc23)nnc1SCC(N)=O,-1%,i,i,-23%,?,0%
COC(=O)C1(CC(C)C)C=C2C(=C(c3ccccc3)C(=O)C2C)CN1 (centres undefined),-26%,.,.,-13%,?,6%
Cn1c2ccccc2c2c(C(=O)N3CCN(c4ccccn4)CC3)cn(C3CCCC3)c(=O)c21,?,4.8e-08M*,5.1e-08M*,-28%,25µM*,1%
Cc1cccc(CNc2ncncc2-c2ccc3c(c2)OCO3)c1,?,i,i,?,-27%,0%
COC1C(O)COC1/C=C/c1ccccc1 (centres undefined),.,.,.,11%[11.4 µM],-1%[11.4 µM],0%[11.5 µM]
CN(C)S(=O)(=O)c1nc(Cl)c2[nH]cnc2n1,6%[7.6 µM],i,i,9%[11.4 µM],1%[11.4 µM],0%[11.5 µM]
S=c1nc(C2CCCCC2)[nH][nH]1,-5%,i,i,?,-8%,3%
Cc1nc2cc(N3CCCCC3)c(NC(=O)c3cccnc3)cc2c(=O)n1Cc1ccccc1,?,1.1e-08M*,?,19%,?,4%
COc1ccc(CC(=O)Nc2cccc(-c3nnc(-c4ccco4)o3)c2)cc1,.,i,i,.,.,.
Brc1cccc(-c2nnc3n2CCCCC3)c1,4%,1.6e-08M*,1.4e-08M*,2%,12%,3%
CCOc1ccc(-c2nc(CSc3nncs3)cs2)cc1OC,5µM*,i,i,-7%,?,1%
